D1 agonist: activates the human D1 dopamine receptor. 360,000 compounds, 1% hits. activation, % at 2 µM. HEK293 T-REx D1 cells, calcium flux, agonist mode. P21728; in the data active means activation above about 30%
Target sequence (P21728 whole entry, looked up): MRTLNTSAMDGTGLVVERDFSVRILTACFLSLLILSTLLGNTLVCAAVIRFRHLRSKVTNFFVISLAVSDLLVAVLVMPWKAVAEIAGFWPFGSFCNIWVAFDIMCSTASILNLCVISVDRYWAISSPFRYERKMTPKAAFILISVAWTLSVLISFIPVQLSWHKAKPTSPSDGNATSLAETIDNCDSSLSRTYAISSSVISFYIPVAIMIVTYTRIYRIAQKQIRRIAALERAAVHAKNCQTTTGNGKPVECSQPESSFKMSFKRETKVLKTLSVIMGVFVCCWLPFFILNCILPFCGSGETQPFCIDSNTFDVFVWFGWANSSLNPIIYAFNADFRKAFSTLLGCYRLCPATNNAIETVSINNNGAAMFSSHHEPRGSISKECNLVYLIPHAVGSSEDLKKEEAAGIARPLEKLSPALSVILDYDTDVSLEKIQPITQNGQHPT
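Inducible HEK293 T-REx D1 cells, force-coupled to calcium signalling, were plated at 4000 cells/well with tetracycline and held overnight at 30 C. After no-wash calcium dye loading, compound-evoked calcium rise over 180 s flagged agonists.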
DRD3 antagonist: D3 dopamine receptor (human) antagonism; D3R cells, DiscoveRx beta-arrestin luminescence, antagonist mode; stronger effect = lower value; max response, negative = inhibition, %; AID 652054; P35462; 360,000 compounds, 2.5% hits; in the data active means max response below about -50%; inconclusive means no clear call, values can overlap the other calls
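Cells expressing the human receptor were seeded at 1500 cells/well, incubated overnight at 37 degrees C in 5% CO2, then exposed to library compounds with dopamine controls for 90 minutes at 37 degrees C before luminescent detection.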
DRD3 agonist: D3 dopamine receptor (human) agonism. P35462. max activation, %. D3R DiscoveRx beta-arrestin cells, luminescence, 90 min. 410,000 compounds, 0.58% hits. AID 652048; in the data active means max activation above about 30%
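Agonist-mode cell screen: cells plated at 1500/well and incubated overnight at 37 °C, then exposed to library compounds for 90 min at 37 °C. Detection reagent was added for 30–60 min at room temperature, and luminescence was read.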
D1 PAM: enhances dopamine response at the human D1 receptor. P21728. HEK293 TREx D1 cells, calcium flux, dopamine EC20 potentiation. potentiation, % at 10 µM. 360,000 compounds, 0.036% hits; in the data active means potentiation above about 30%
D1 antagonist: human D1 dopamine receptor antagonism | P21728 | HEK293 TREx D1 cells, calcium flux, dopamine EC80; stronger effect = lower value | activity change, negative = inhibition, % at 10 µM | 360,000 compounds, 3.2% hits | AID 504652; in the data active means activity change below about -30%
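Inducible Hek293 Trex D1 cells (tetracycline, overnight, 30 C). Calcium dye 30–90 min RT. Antagonist mode: EC80 dopamine added after 180 s compound read.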
Hits are given with their value; 0 = inactive; ? = inconclusive; - = no result given. Only some compounds are listed: those with a hit (about 6.1% of all), similar ones and a draw of the others.

SMILES	D1 agonist	DRD3 antagonist	DRD3 agonist	D1 PAM	D1 antagonist
N#Cc1nc(-c2ccc(OCc3ccccc3)cc2)oc1NCCN1CCOCC1	0	-	-	0	0
COc1ccc2cc(CN(C(=O)Nc3ccccc3OC)C3CCCC3)c(=O)[nH]c2c1	0	0	0	0	-33.2
COC(=O)c1c(-c2ccc(SC)cc2)sc2ccccc12	0	0	56.4	0	-
O=C(C[C@@H]1CC[C@H](NS(=O)(=O)c2ccccc2F)[C@@H](CO)O1)NCCCN1CCOCC1	-	0	0	-	-
COc1ccccc1/C=C/CN1CCC(Oc2ccc(C(=O)N3CCCC3)cc2)CC1	0	-68.2	0	0	0
COc1ccc(C(=O)NC(=S)Nc2cc3oc4ccccc4c3cc2OC)cc1	0	0	31	0	-78
Cc1cccc(C(=O)NC(=S)NNC(=O)c2ccc(Cl)cc2)c1	172.0	0	0	0	0
O=C([O-])c1cc(-c2ccccc2)cc(-c2ccccc2)[n+]1Cc1ccccc1	0	-	-	0	0
Cc1cc(-c2nnc(CCC(=O)N(C)Cc3cccc4ccccc34)o2)no1	0	0	0	0	0
Cc1cc(C)c(S(=O)(=O)Nc2ccc3oc4c(c3c2)CCCC4)cc1C	0	-	0	0	0
CCOc1ccc(NC(=O)CN(C)C(=O)C2CC2C)cc1OCC (centres undefined)	0	0	0	0	0
COc1ccc(-c2[nH][nH]c(=O)c2NC(=O)c2ccc(C)cc2)cc1	-	-85	0	-	-
O=C1C(=O)c2cccnc2-c2ncccc21	-	-87	0	-	-
N#CCCn1cc(C=O)c(-c2cccs2)n1	0	0	0	0	0
O=C(O)c1ccccc1N/N=C/C1=C(N2CCOCC2)C(=C\c2ccccc2)/CC1	0	0	0	0	-30.4
O=C(Nc1ccccc1)c1cc(C2CCCCN2C(=O)c2cccs2)on1 (centres undefined)	-	?	0	-	-
CCNC(=O)N(CC)C[C@H]1N[C@@](Cc2ccccc2)(C(=O)OC)[C@H]2C(=O)N(C)C(=O)[C@@H]12	-	0	45.5	-	-
CCc1ccc2[nH]c3nc(SCC(=O)NNC(=O)c4ccc(C(C)(C)C)cc4)nnc3c2c1	0	0	39	0	0
CN1CCN(Cc2c(O)ccc3cc(-c4ccccc4)c(=O)oc23)CC1	0	-	0	0	0
COc1cccc(Nc2ccc(-n3ccnc3)nn2)c1	0	0	0	0	-66.5
COc1ccc(OC)c(CCNc2ncnc3onc(C)c23)c1	0	-	0	0	0
O=C(Nc1ccccc1Cl)N1CCCN(c2nc(-c3ccccc3)ns2)CC1	0	0	0	0	0
CCN(CC)C(=O)CSC1=Nc2ccccc2C2=NC(c3ccccc3)C(=O)N12 (centres undefined)	0	-62	0	0	0
COc1ccccc1CNC(=O)CN1C(=O)CCc2cc(S(=O)(=O)N3CCCCC3)ccc21	0	-	0	0	-56
O=C(Nc1ncccn1)C1c2ccccc2Oc2ccccc21	0	0	0	0	0
SMILES	D1 agonist	DRD3 antagonist	DRD3 agonist	D1 PAM	D1 antagonist
COC(=O)Nc1ccc(S(=O)(=O)N2CCC(C(=O)NC3CCCCC3)CC2)cc1	0	0	0	0	0
S=c1[nH]nc(Cc2cccc3ccccc23)n1-c1ccccc1	0	-51	0	0	0
O=[N+]([O-])c1ccc(N2CCN(C(=S)Nc3ccc(F)cc3)CC2)cc1	0	0	0	0	-34
CCN(CC)C(=O)CSc1nc(OC)cc(=O)[nH]1	0	0	0	0	0
COc1ccccc1NC(=S)NNC(=O)c1c(Cl)c(C)nn1C	0	0	0	0	0
Cc1nnc(SC(C)C(=O)Nc2ccc(S(=O)(=O)N3CCCCC3)cc2)s1 (centres undefined)	0	0	0	0	0
CCc1nnc(NC(=O)c2nc(Cl)ccc2Cl)s1	0	0	0	0	0
CCc1cccc(-n2c(=O)c3cccnc3n2CC(=O)Nc2ccc(OC)c(Cl)c2)c1	0	-	0	0	-63.2
COc1ccc(NC(=O)Cn2nnc(-c3ccccc3F)n2)cc1Cl	0	0	0	0	0
CCOC(=O)C1=CCC(c2ccc(C)cc2)N(S(=O)(=O)c2ccc(C)cc2)C1 (centres undefined)	-	0	0	-	-
O=C(c1ccco1)N1CCN(CCCCOc2ccc(F)cc2)CC1	0	0	66.4	0	0
C[C@@H]1CC[C@@]2(OC1)O[C@H]1C[C@H]3[C@@H]4CC[C@H]5C[C@@H](O)CC[C@]5(C)[C@H]4CC(=O)[C@]3(C)[C@H]1[C@@H]2C	-	-	0	-	-
CCCCOc1cccc(C(=O)Nc2ccc(N3CCN(CC)CC3)cc2)c1	0	0	0	0	-51.4
CCOC(=O)N1CCN(c2cc(C)c(C(C)=O)cc2F)CC1	0	0	0	0	-41.6
COc1ccccc1NS(=O)(=O)c1ccc(O)c(C(=O)OCC(=O)N2c3ccccc3CC2C)c1 (centres undefined)	0	-106	0	0	0
CCOc1ccc2nc(SCC3CC3(Cl)Cl)[nH]c2c1 (centres undefined)	0	0	0	0	0
CC(CCc1ccccc1)NCc1ccncc1 (centres undefined)	0	0	77.9	0	0
O=C(N/N=C/c1cccnc1)c1ccc2c(c1)OCO2	0	0	0	0	-35
O=C(CSc1nccn1Cc1ccccc1)Nc1ccc2c(c1)OCCO2	0	-	0	0	0
N#Cc1cccc(CN2CCC(=O)N([C@H](CO)Cc3ccccc3)CC2)c1	0	0	0	0	-44.6
CCOc1ccc2nc(NC(=O)CS(=O)(=O)c3ccc(Cl)cc3)sc2c1	0	-	0	0	-
CNc1cnc(-c2ccc(F)c(F)c2F)cn1	-	0	0	-	-
COc1ccc(CC(=O)OCC(=O)NC2CCCC(C)C2C)cc1OC (centres undefined)	-	0	0	-	-
COc1ccc(NCc2cc3cc4c(cc3n(CC(=O)Nc3ccc(C)cc3)c2=O)OCO4)cc1	57.4	-	0	0	0
CC(C)C[C@H]1CNC(=S)N1CC1CCN(CC2CCCC2)CC1	-	?	0	-	-
CCN1CCN(S(=O)(=O)c2cc(OCC(=O)NC3CCCCC3)c(C)cc2Cl)CC1	0	-70	0	0	0
O=C(Nc1nc2ccccc2[nH]1)c1cccc(F)c1	0	0	0	0	0
COc1cc(/C=C(/C#N)C(=O)NC(C)c2ccccc2)cc(OC)c1O (centres undefined)	95	0	0	0	0
